Experimental findings from PubChem BioAssay (NCI) are described below.

Test systems include SN12C renal; UO-31 renal; TK-10 renal; ACHN renal; CAKI-1 renal; A498 renal; CCRF-CEM leukemia; MOLT-4 leukemia; EKVX NSCLC.
Holding throughout (test): NCI-60 one-dose screen, 48 h (100 = growth as untreated, 0 = no growth, -100 = all killed)
Holding throughout (conditions): 10 µM unless noted

Compounds without any hit were thinned out: in the full panel of roughly 83,000, 20% have a hit.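 For each line, cells grew in 96-well plates with the test compound present at a single concentration for 48 hours.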 Unmarked numbers belong to inactive results. Active and inactive are the calls of the source. How the source made its calls: active means growth percent below 10; inactive means the rest.

Consider `COc1ccc(C2=Nn3c(nnc3-n3nc(C)cc3C)SC2)cc1`, for which the growth in the assay on SN12C renal was 33.2%; in the assay with UO-31 renal, 45.8%; in the assay on TK-10 renal, 49%; in the assay on ACHN renal it was 35.6%; with CAKI-1 renal, 53.1%; in the assay on A498 renal, -8.89% (active). The growth with CCRF-CEM leukemia was 6.66% (active); in the assay with MOLT-4 leukemia it was 5.34% (active).

In the case of `COc1ccc(NC(=O)c2cc(OC)c(OC)c(OC)c2)cc1O`, the growth with EKVX NSCLC is 97.1%; with SN12C renal, 43.4%; with UO-31 renal it was 66.8%; in the assay on TK-10 renal it was 88.9%; with ACHN renal, 57.6%; with A498 renal, 46%. In addition, in the assay on MOLT-4 leukemia, the growth was 64.4%.

`COc1ccc(/C(C#N)=C/c2cc(OC)c(OC)c(OC)c2)cc1`: the growth in the assay on SN12C renal is 58.4%; in the assay on UO-31 renal, 55%; with TK-10 renal it was 68.3%; with ACHN renal it was 49.4%; in the assay on CAKI-1 renal, 50%; with A498 renal, 33.6%. Moreover, the figures for the growth in the assay on CCRF-CEM leukemia and with MOLT-4 leukemia were 26.8% and 32.3%, respectively.

Take `CCN(CC)CCC(CNc1ccnc2cc(Cl)ccc12)c1ccccc1` (stereo unspecified): the growth is 90% in the assay on EKVX NSCLC; 75.8% in the assay on SN12C renal; 55.9% with TK-10 renal; 35.3% with ACHN renal; 43.4% with CAKI-1 renal; 42.3% with A498 renal. Further, the growth with CCRF-CEM leukemia is 58.6%; with MOLT-4 leukemia it was 50.7%.

`COc1cc(-c2nn(-c3cccc(NC(=O)c4ccc(N5CCOCC5)c(C(F)(F)F)c4)c3)cc2-c2ccncc2)ccc1Cl`: the growth was 31% in the assay with SN12C renal; 24.6% in the assay with UO-31 renal; 17.8% with TK-10 renal; 21.3% with ACHN renal; 39.9% in the assay on CAKI-1 renal; -29.7% (active) in the assay with A498 renal. The growth with CCRF-CEM leukemia is 0.907% (active); in the assay on MOLT-4 leukemia, 4.07% (active).

Consider `O=C1c2ccccc2-c2ccccc2C1(Cl)Cl`, for which the growth is -93.2% (active) with EKVX NSCLC; -76.1% (active) in the assay with SN12C renal; 90% in the assay with TK-10 renal; -67% (active) with ACHN renal; -92.1% (active) in the assay with CAKI-1 renal; 101% with A498 renal. The growth in the assay on CCRF-CEM leukemia was 11.2%; in the assay with MOLT-4 leukemia, 0.097% (active).

In the case of `C=C(C)[C@@H]1CC[C@]2(C(=O)O)CC[C@]3(C)[C@H](CC[C@@H]4[C@@]5(C)C[C@@H](CC#Cc6ccc(C(F)(F)F)cc6)[C@H](O)C(C)(C)[C@@H]5CC[C@]43C)[C@@H]12`, the growth with EKVX NSCLC was 24.3%; in the assay on SN12C renal it was 17.6%; in the assay on UO-31 renal, 41%; in the assay with TK-10 renal, 38.2%; in the assay on ACHN renal, 31.2%; in the assay on A498 renal, -36.1% (active). Moreover, the growth with CCRF-CEM leukemia is -2.71% (active); in the assay with MOLT-4 leukemia, 4.32% (active).

`O=C(CSC1CCc2ccccc21)N/N=C/c1ccccc1O` (stereo unspecified): the growth with SN12C renal is 59.9%; in the assay with UO-31 renal it was 20%; with TK-10 renal, 37.1%; with ACHN renal it was 34%; with A498 renal, 101%; in the assay on CCRF-CEM leukemia, 18.2%. Also, in the assay on MOLT-4 leukemia, the growth is 2.59% (active).

In the case of `Cc1ccc(S(=O)(=O)/C(=C\c2ccc(Cl)cc2)C(=O)c2ccccc2)cc1`, the growth with SN12C renal is 98.9%; with UO-31 renal it was 90.1%; with TK-10 renal, 124%; in the assay with ACHN renal, 109%; in the assay on CAKI-1 renal it was 87.3%; with A498 renal it was 99.4%. Besides, the growth with CCRF-CEM leukemia is 97.7%; in the assay on MOLT-4 leukemia, 99.1%.

In the case of `Cc1cccc(/C=N/Nc2cc(C)c3cccc(C)c3n2)n1`, the growth in the assay on SN12C renal is 94.6%; with UO-31 renal, 76.5%; with TK-10 renal, 111%; in the assay on ACHN renal, 92.1%; in the assay on CAKI-1 renal, 98.3%; in the assay on A498 renal it was 97.7%. Moreover, the growth in the assay on CCRF-CEM leukemia was 74%; in the assay with MOLT-4 leukemia, 67.9%.

Turning to `COc1cc(-c2nn(-c3cccc(NC(=O)c4cccc(C(F)(F)F)c4)c3)cc2-c2ccncc2)ccc1Cl`, the growth with SN12C renal is 34.4%; in the assay with UO-31 renal it was 25.1%; with TK-10 renal it was 8.08% (active); in the assay on ACHN renal it was 31.6%; in the assay on CAKI-1 renal, 44.7%; with A498 renal it was -19% (active). Further, the growth with CCRF-CEM leukemia is 3.1% (active); in the assay with MOLT-4 leukemia, 8.63% (active).

For the compound `COc1ccc(-n2c(-c3ccccc3)c(-c3ccccc3)c3c(SCC(=O)N/N=C/c4ccc(Cl)cc4)ncnc32)cc1`, the growth with EKVX NSCLC is 87%; in the assay with SN12C renal, 99%; in the assay with TK-10 renal, 108%; in the assay on ACHN renal, 101%; with A498 renal, 75.6%; with CCRF-CEM leukemia, 93.4%. In addition, in the assay on MOLT-4 leukemia, the growth was 97%.

Turning to `O=S1(=O)CCC(N(/N=C/c2ccco2)c2ccccc2)C1` (stereo unspecified), the growth is 109% in the assay on SN12C renal; 86% with UO-31 renal; 101% in the assay with TK-10 renal; 106% in the assay with ACHN renal; 107% in the assay on CAKI-1 renal; 113% in the assay on A498 renal. The growth with CCRF-CEM leukemia is 94%; in the assay on MOLT-4 leukemia it was 97.1%.

As for `CC(=O)Nc1nc(N)nc(NC(C)=O)c1N=O`, the growth in the assay with SN12C renal is 106%; with UO-31 renal, 93.3%; in the assay on TK-10 renal, 114%; in the assay on ACHN renal, 104%; with A498 renal, 118%; in the assay on CCRF-CEM leukemia, 112%. Moreover, the growth in the assay on MOLT-4 leukemia was 113%.

Turning to `Cc1[nH]c2ccc(F)cc2c1CCNC(=O)C1CCN(C(=O)c2ccccc2)C1` (stereo unspecified), the growth is 80.5% [25 µM] in the assay with EKVX NSCLC; 95% [25 µM] with SN12C renal; 86.9% [25 µM] with TK-10 renal; 96.3% [25 µM] with ACHN renal; 77.1% [25 µM] in the assay with CAKI-1 renal; 43.8% [25 µM] in the assay on A498 renal. For the same compound, in the assay with MOLT-4 leukemia, the growth is 91.6% [25 µM].

Turning to `COc1ccc(Nc2ncccc2C(=O)NCc2cn(Cc3cccc(Oc4ccccc4)c3)nn2)cc1`, the growth with EKVX NSCLC is 40.1%; with SN12C renal it was 47.5%; in the assay with UO-31 renal, 40.9%; with TK-10 renal it was 76.3%; with ACHN renal, 51.2%; in the assay on CAKI-1 renal, 42.3%. Moreover, the results for the growth in the assay on A498 renal and with MOLT-4 leukemia were 27.5% and 48%, respectively.

As to `COc1ccc(-c2c(N)n[nH]c2-c2cc3c(c(OC)c2OC)OCO3)cc1`, the growth in the assay on EKVX NSCLC is 92.4%; in the assay on SN12C renal, 92.5%; in the assay with UO-31 renal, 84%; in the assay with TK-10 renal, 101%; in the assay on ACHN renal, 96.9%; in the assay with A498 renal, 75.7%. The growth with MOLT-4 leukemia is 96.5%.

Take `CCc1cnc(=S)n(-c2ccccc2)c1`: the growth in the assay with SN12C renal was 103%; with UO-31 renal, 97%; with TK-10 renal, 122%; in the assay on ACHN renal, 99.6%; in the assay with A498 renal, 117%; with CCRF-CEM leukemia it was 129%. In the assay with MOLT-4 leukemia, the growth is 125%.

With `CC1(c2ccc(Cl)cc2)OC(=O)CC(=O)O1`, the growth in the assay on EKVX NSCLC is 98.4%; in the assay with SN12C renal, 102%; with TK-10 renal, 121%; in the assay with ACHN renal it was 98.5%; in the assay on A498 renal, 101%; in the assay with CCRF-CEM leukemia, 100%. Further, the growth in the assay with MOLT-4 leukemia was 100%.

Take `COc1ccc2c(c1)OC1=C(C(=O)OC1)C2c1cc(OC)c2c(c1)OCO2` (stereo unspecified): the growth is 51.2% in the assay with EKVX NSCLC; 23.8% in the assay on SN12C renal; 41.6% in the assay with UO-31 renal; 47.3% in the assay with TK-10 renal; 42.7% in the assay with CAKI-1 renal; 24.2% in the assay on A498 renal. For the same compound, the figures for the growth in the assay on CCRF-CEM leukemia and in the assay on MOLT-4 leukemia were 16.3% and 5.79% (active), respectively.

`COc1ccc(C(=O)N2NC(=O)/C(=C/c3ccc(F)cc3)N=C2c2ccccc2)cc1`: the growth was 88.4% in the assay with EKVX NSCLC; 84.7% with SN12C renal; 91.7% with UO-31 renal; 96.4% with TK-10 renal; 94.2% in the assay with ACHN renal; 69.2% with A498 renal. Further, the growth with MOLT-4 leukemia is 42.4%.

As to `Cc1ccc(-c2cc3nc(-c4ccccc4)nc(C(Cl)Cl)n3n2)cc1`, the growth was -68% (active) in the assay with EKVX NSCLC; 55.5% with SN12C renal; -97.9% (active) in the assay on TK-10 renal; -99.3% (active) in the assay on ACHN renal; -86.4% (active) with CAKI-1 renal; -73.8% (active) in the assay with A498 renal. The growth in the assay on MOLT-4 leukemia was 89.3%.

Take `CC(C)CC1NC(C)(C)CO1` (stereo unspecified): the growth with EKVX NSCLC is 123%; in the assay on SN12C renal, 112%; with UO-31 renal, 90.2%; in the assay with TK-10 renal, 96.4%; with ACHN renal it was 113%; with CAKI-1 renal, 92.5%. Further, the results for the growth in the assay on CCRF-CEM leukemia and with MOLT-4 leukemia were 102% and 124%, respectively.

As for `COc1ccc(C(=O)N2NC(=O)/C(=C/c3ccccc3F)N=C2c2ccccc2)cc1`, the growth with EKVX NSCLC was 103%; in the assay on SN12C renal it was 99%; with UO-31 renal it was 89.8%; with TK-10 renal, 108%; with ACHN renal, 122%; in the assay with CAKI-1 renal, 98.9%. Also, the growth with A498 renal is 104%; in the assay on MOLT-4 leukemia, 109%.

Turning to `Cc1cc(C2=NNC(=O)Cc3cc4c(cc32)OCCO4)cc(C)c1N`, the growth in the assay on EKVX NSCLC was 59.6%; with SN12C renal it was 43.6%; in the assay with UO-31 renal, 40%; in the assay with TK-10 renal, 60.6%; in the assay on ACHN renal, 48.7%; in the assay on A498 renal, 24.2%. Moreover, the growth in the assay with MOLT-4 leukemia was 52.2%.

`COc1ccc(C(=O)N2NC(=O)/C(=C/c3cn(-c4ccccc4)nc3-c3ccccc3)N=C2c2ccccc2)cc1`: the growth is 96.1% with EKVX NSCLC; 95% with SN12C renal; 93.7% in the assay on UO-31 renal; 103% in the assay with TK-10 renal; 106% with ACHN renal; 95.6% in the assay on CAKI-1 renal. In addition, the growth in the assay on MOLT-4 leukemia is 85%.
